This is a sample that favours compounds with a hit; in the whole collection about 2.4% have one here.
D2 PAM-1 = human D2 receptor positive allosteric modulation; DiscoveRx D2 beta-arrestin cells, luminescence, 90 min; 100% = 57 uM dopamine signal; potentiation, % (concentration not given with the values); 360,000 tested, 0.23% active; in the data active = potentiation above about 50%; inconclusive = mostly about 30% to 49%
Target sequence (P14416 whole entry, looked up): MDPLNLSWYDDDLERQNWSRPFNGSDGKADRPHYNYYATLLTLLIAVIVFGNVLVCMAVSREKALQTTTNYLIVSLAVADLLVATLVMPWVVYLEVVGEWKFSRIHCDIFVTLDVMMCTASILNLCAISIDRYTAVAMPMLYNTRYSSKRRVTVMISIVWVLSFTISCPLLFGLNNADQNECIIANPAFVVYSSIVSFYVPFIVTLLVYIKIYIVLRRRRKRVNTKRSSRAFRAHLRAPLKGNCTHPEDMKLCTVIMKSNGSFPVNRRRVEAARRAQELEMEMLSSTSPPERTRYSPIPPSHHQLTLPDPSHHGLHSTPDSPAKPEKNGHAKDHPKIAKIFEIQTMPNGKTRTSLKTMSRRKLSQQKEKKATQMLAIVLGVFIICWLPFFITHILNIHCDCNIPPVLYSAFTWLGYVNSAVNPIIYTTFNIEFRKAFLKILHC
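PathHunter D2 cells, attached overnight at 37 deg C, received compound in DMSO plus dopamine at EC20 (50 nM final) for 90 min at 37 deg C. Beta-arrestin recruitment was read as luminescence after 1 h with detection reagent at ambient temperature.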
D2 ag-1 = D2 dopamine receptor (human) agonism; P14416; HEK293 T-REx D2 cells, calcium flux agonist mode; activation, % at 2 µM; 340,000 tested, 0.53% active;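 active = activation over 3 SD above normal in the single-dose calcium agonist read, cut at about 30% in these data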; note: 0% is about no effect
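Agonism is scored from calcium flux in a force-coupled, inducible HEK293 cell line expressing D2, read kinetically for 180 s after compound addition against dopamine controls.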
D2 antag = D2 dopamine receptor (human) antagonism; P14416; HEK293 TREx D2 cells, calcium flux, dopamine EC80; inhibition, % at 10 µM; 340,000 tested, 2% active; AID 485344; in the data active = inhibition above about 30%; inactive = below that, where a call was filed; note: 0% is about no effect
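HEK293 T-REx D2 cells, tet-induced, calcium dye no-wash. Cpd pintool add, 180 s kinetic, then EC80 DA, 180 s kinetic. Ca flux read.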
D2 ag-2 = human D2 receptor agonism in beta-arrestin assay. AID 624465. DiscoveRx PathHunter D2 beta-arrestin, luminescence, 90 min; 100% = 57 uM dopamine signal. 360,000 tested, 0.084% active. activation, % (no concentration beside the values). P14416; in the data active = activation above about 40%; inconclusive = between about 15% and that limit
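Agonist mode: compounds alone added to overnight-plated D2 PathHunter cells for 90 min at 37 C, with 57 uM final dopamine (EC100) defining full response. Beta-arrestin recruitment detected by chemiluminescent reagent, read after 1 h at ambient temperature.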
D2 PAM-2 = D2 dopamine receptor (human) potentiation. potentiation, % at 10 µM. AID 485347. 340,000 tested, 0.34% active. HEK293 T-REx D2, calcium flux, EC20 dopamine potentiation. P14416;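 active = potentiation over 3 SD above the plate norm, cut at about 30% in these data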; note: 0% is about no effect
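Tetracycline-induced HEK293 T-REx cells force-coupled to calcium signalling expressed D2; compounds were pin-added after a 10 s baseline, read kinetically 180 s, then an EC20 dopamine challenge followed with a further 180 s calcium read.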
D3 arrestin ag = D3 receptor agonism confirmed, beta-arrestin readout; DiscoveRx D3 beta-arrestin cells, luminescence, 90 min; Potency, µM (highest dose often 76.9 µM), without a hit: top-dose activation, most hits filed as activators; 2,300 tested, 4% active; AID 720506; shares compounds with D2 ag-1;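 note: potency is the fitted concentration of half-maximal effect; 100% = dopamine control response; nearly all actives have a fitted effect of over 70% in size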
D2 ag-3 = D2 receptor agonism, beta-arrestin counterscreen. 2,300 tested, 5.9% active. DiscoveRx PathHunter D2 beta-arrestin, luminescence, 90 min; response scale: percent relative to full dopamine signal. shares compounds with D2 ag-1. Potency, µM (highest dose often 76.9 µM), inactives show at the top dose activation, actives largely listed as activators; note: potency is the fitted concentration of half-maximal effect; % of control where 0% means no effect; nearly all actives have a fitted effect of over 70% in size
Numbers without * were called inactive; ? = inconclusive; . = no result shown. Unless noted, calls come from the whole dose curve; as a rule, active = well fitted activation curve with a large enough effect; inconclusive = small, poorly fitted or top-dose-only effect; inactive = flat fitted curve, though single readings scatter.

SMILES	D2 PAM-1	D2 ag-1	D2 antag	D2 ag-2	D2 PAM-2	D3 arrestin ag	D2 ag-3
Cc1nnc(NC(=O)CCC(=O)N2CCN(CCOc3cccc4ccccc34)CC2)s1	-22	55*	52*	?	-24	?	?
COc1cc(OC)c(NC(=O)Nc2c(C)n(C)n(-c3ccccc3)c2=O)cc1Cl	.	0	.	.	-9	.	.
CC(C)C(NC(=O)CCN1C(=O)c2ccccc2C1=O)c1ccccc1 (configuration not stated)	-8	-1	19	3	-7	-2%	-6%
CCCCn1c(N)c(N(CC)C(=O)c2cccc(OCc3ccccc3)c2)c(=O)[nH]c1=O	5	0	8	8	-12	20%	-3%
CCOC(=O)[C@H]1[C@H]2COc3ccc(Cl)cc3[C@@H]2N2C(=O)CN(C)C(=O)[C@@]12C	-10	0	-8	-3	-18	-3%	-3%
COc1ccccc1NS(=O)(=O)c1ccc(C(=O)N2CCCC(C(F)(F)F)C2)cc1 (configuration not stated)	-5	-1	13	0	-15	2%	-2%
COc1ccc(N(C(=O)CNC(=O)c2ccco2)C(C(=O)NC2CCCC2)c2cccnc2)cc1 (configuration not stated)	8	1	5	-1	-1	.	.
COc1cc(C(=O)OCC(=O)Nc2ccc(S(=O)(=O)N3CCCC3)cc2)cc(OC)c1OC	-4	.	.	3	.	.	.
CC(OC(=O)C1CCCC1)C(=O)Nc1ncc(Cl)cc1Cl (configuration not stated)	-1	0	-6	2	4	-3%	-2%
CCCNC(=O)C(Cc1cccc(Cl)c1)NC(=O)c1ccc(C#N)cc1 (configuration not stated)	-2	0	10	-9	18	.	.
Cc1ccc(C)c(NCCCCC(=O)O)c1	1	.	.	3	.	.	.
O=C(CSc1nc2c(sc3ccccc32)c(=O)n1CCCC(=O)NC1CCCC1)Nc1ccc(F)cc1	.	0	.	.	14	.	.
Cc1cccc(C)c1NC(=S)NCCc1ccc(O)c(O)c1	7	57*	67*	5	-20	-8%	?
CC(=O)Nc1sc2c(c1CN1CCN(c3ccccn3)CC1)CCCC2	-31	16	-10	-3	-24	.	.
COc1ccc(/C=N/Nc2nnc(C)n2N)cc1OC(C)=O	9	1	18	0	3	?	4%
COc1ccc(CN(CC(=O)NCCc2ccccc2)C(=O)CCC(=O)Nc2cc(C)ccn2)cc1	-11	0	-19	0	-7	.	.
CCc1nc(-c2cc(S(=O)(=O)N3CCN(c4ccccc4OC)CC3)ccc2OC)no1	.	0	.	.	.	.	.
CCNc1nc(C#N)nc2c1ncn2-c1cc(F)cc(F)c1	.	0	12	.	7	-5%	-1%
COc1ccc(Cc2nnc(SCC(=O)c3ccccc3)o2)cc1	-3	1	8	-4	-2	.	.
CCN(C(=O)c1nn(-c2ccc(OC)cc2)c(=O)c2c1c1ccccc1n2C)c1ccc(OC)cc1	-8	0	20	3	-17	.	.
Cc1ccc(-c2nnc(NC3CCCC3)s2)cc1	-20	.	.	-4	.	.	.
COCCOCC(O)CN1CCN(c2ccccc2)CC1 (configuration not stated)	-24	84*	59*	9	-30	22%	15%
Clc1ccccc1CN1CCN(c2ncccn2)CC1	59*	80*	76*	70*	-39	-3%	20µM*
CN(C)S(=O)(=O)c1cc(NC(=O)CN2CCN(c3ccc(O)cc3)CC2)ccc1Cl	-16	13	1	11	-18	.	.
Cc1cc(=O)n2nc(N3CCC(C(=O)N4CCN(c5ccccc5)CC4)CC3)sc2n1	-9	20	6	5	-1	?	26%
SMILES	D2 PAM-1	D2 ag-1	D2 antag	D2 ag-2	D2 PAM-2	D3 arrestin ag	D2 ag-3
Cn1nnnc1Sc1ncnc2scc(-c3ccc(C(F)(F)F)cc3)c12	.	-1	1	.	-5	.	.
O=C(NCc1ccccc1)C1CCN(C(=O)c2cnn(-c3ccccc3)c2-n2cccc2)CC1	.	0	.	.	0	.	.
c1nc(N2CCN(Cc3ccc4c(c3)OCO4)CC2)c2[nH]cnc2n1	81*	.	.	9	.	16%	2.8µM*
COc1ccc(NC(=O)NCCCN2CCN(c3ccccc3F)CC2)cc1	-4	82*	92*	6	-25	?	24%
CCCCc1nn2c(=O)cc(COC(=O)c3cccs3)nc2s1	.	0	.	.	-14	.	.
CCOC(=O)c1c(C(=O)OCC)c(C)n(CCc2ccc(OC)c(OC)c2)c1C	28	-3	33*	2	0	.	.
CCOc1ccc(/C=N/NC(=O)c2cc(-c3ccccc3)nc3ccccc23)cc1O	-9	.	.	-5	.	1%	7%
CCCn1c2ccccc2c2cnn(CC(=O)NCCCN3CCN(c4ccccc4)CC3)c(=O)c21	-32	22	88*	0	-25	17%	9%
Cc1ccc(S(=O)(=O)N(C)CC(=O)N2CCN(Cc3ccccc3)CC2)cc1	-43	2	-23	-3	16	.	.
N#Cc1cccc(NC(=O)Nc2cccs2)c1	-22	0	1	3	-1	.	.
COc1cccc(C(=O)O/N=C(\N)c2ccc(C)cc2)c1	?	-1	-12	0	13	.	.
COc1cc(CNC(=O)c2cc(-c3ccc(F)cc3C)n[nH]2)cc(OC)c1	-10	.	.	5	.	.	.
CCc1cccc(NC(=O)C(Cc2ccccc2)NS(=O)(=O)c2ccc3c(c2)oc(=O)n3C)c1 (configuration not stated)	.	0	.	.	4	.	.
Cc1cc(-c2ccc(C)c(S(=O)(=O)N(C)c3ccc(C)c(C)c3)c2)on1	.	1	.	.	1	.	.
Cc1ccc(C)c(NS(=O)(=O)c2ccc(-c3ccc(=O)[nH]n3)o2)c1	2	44*	6	8	-9	-1%	22%
c1ccc(Cc2noc(CN3CCN(CCOc4ccccc4)CC3)n2)cc1	-6	63*	55*	2	-25	?	21%
COC(=O)c1c(NC(C)=O)sc2c1CCN(Cc1ccccc1)C2	-9	38*	-24	0	-21	7%	12%

Compound activity: PubChem BioAssay, National Center for Advancing Translational Sciences (NCATS)
